According to PubChem BioAssay (NCI):
The panel holds about 83,000 compounds, 20% with a hit somewhere; the sample as a whole holds those more often.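 Plates (96-well) were seeded with cells, treated with compound at one concentration, and incubated for 48 hours before percent growth was determined.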 Values without a mark were called inactive. Active and inactive are the calls of the source. Rule for the calls: active = growth percent below 10; inactive = the rest.

Key:
Assay in all cases: NCI-60 one-dose screen, 48 h (100 = growth as untreated, 0 = no growth, -100 = all killed)
Conditions in all cases: 10 µM unless noted
NCI-H23 lung = tested on: NCI-H23 lung
NCI-H322M lung = tested on: NCI-H322M lung
HOP-62 NSCLC = tested on: HOP-62 NSCLC
NCI-H460 lung = tested on: NCI-H460 lung
HOP-92 NSCLC = tested on: HOP-92 NSCLC
NCI-H522 lung = tested on: NCI-H522 lung
A549/ATCC NSCLC = tested on: A549/ATCC NSCLC
786-0 renal = tested on: 786-0 renal
COLO 205 colon = tested on: COLO 205 colon
NCI-H226 lung = tested on: NCI-H226 lung

| SMILES | growth (NCI-H23 lung) | growth (NCI-H322M lung) | growth (HOP-62 NSCLC) | growth (NCI-H460 lung) | growth (HOP-92 NSCLC) | growth (NCI-H522 lung) | growth (A549/ATCC NSCLC) | growth (786-0 renal) | growth (COLO 205 colon) | growth (NCI-H226 lung) |
| --- | --- | --- | --- | --- | --- | --- | --- | --- | --- | --- |
| COc1ccc(-c2cc(C(=O)NCc3ccccc3)nn2-c2ccc(S(C)(=O)=O)cc2)cc1OC | 105% | 122% | 99.7% | 108% | 73% | 87.4% | 93.8% | 98.6% | 116% |  |
| O=C(COc1ccc2c(c1)CCCC(=O)N2)NCc1ccccc1 | 94.5% |  |  | 104% |  | 89.1% | 103% | 101% | 106% | 93.9% |
| Cc1ccc(NCC(=O)Cn2cc(COc3ccc(C=Nc4cnc5ccccc5c4)cc3)nn2)cc1 | 109% | 103% | 102% | 130% | 116% | 104% | 103% | 107% | 114% |  |
| Cc1c(C(=O)NNC(=O)c2ccc(Cl)cc2)nnn1-c1ccc(Br)cc1 | 102% | 91% | 98.4% | 107% | 91.6% | 97.6% | 100% | 98.8% | 104% |  |
| CC1=C(C(=O)OC(C)C)C(c2cccc(O)c2)NC(=S)N1 (stereo not given) | 106% | 103% | 95.9% | 110% | 110% | 91.8% | 103% | 106% | 107% |  |
| COc1ccc(C(=O)/C=C/c2ccc(Cl)c(Cl)c2)cc1S(N)(=O)=O | -23.6% (active) | 21.3% | -47.1% (active) | 7.22% (active) | 31.2% | -47.2% (active) | 11.2% | -94.4% (active) | -75.9% (active) |  |
| NS(=O)(=O)c1ccc(N=Nc2c(O)n(CC(=O)Nc3ccccc3Cl)c3ccccc23)cc1 | 30% | 29.2% | 17.6% | 14.5% | 33.7% | 51.8% | 18.5% | 11.9% | -19.1% (active) |  |
| C=C1CC[C@@H]2[C@]3(C)COC(c4cn[nH]c4-c4ccc(OC)cc4)O[C@@H]3CC[C@@]2(C)[C@@H]1C/C=C1/C(=O)OCC1O (stereo not given in full) | -12.6% (active) |  | -56.9% (active) | -49.6% (active) |  | -18.4% (active) | 7.46% (active) | -89.7% (active) | -83.1% (active) | -45% (active) |
| CN(C)CCn1c2ccccc2c2nc3ccc([N+](=O)[O-])cc3nc21 | -9.77% (active) | 11.3% | -19.3% (active) | 4.86% (active) |  | -25.2% (active) | -50% (active) | 1.77% (active) |  |  |
| N/N=C(\N)c1c(N)nc(=S)[nH]c1-c1ccc(Cl)cc1Cl | 103% | 106% | 92.5% |  | 76.2% | 95.3% | 104% | 101% | 120% |  |
| NS(=O)(=O)c1ccc(NNC(=O)CCC(=O)c2ccccc2)cc1 | 105% | 109% |  | 107% | 93.3% | 89.1% | 103% | 98.4% | 118% |  |
| Clc1cccc(N/N=C/c2c[nH]c3ccc(Br)cc23)n1 | 39.8% | 51.6% | 54.1% | 12.9% |  | -27.8% (active) | 30.2% | 13% | 31.9% |  |
| Cc1ccc(NC(=O)[C@]23CCC(C)(C)CC2C2=CCC4[C@@]5(C)C[C@@H](O)[C@H](O)[C@@](C)(CO)C5CC[C@@]4(C)[C@]2(C)CC3)cc1 (stereo not given in full) |  | 69.3% | 47.2% | 3.15% (active) | -19.6% (active) | 12.3% | 20.5% | 17.1% | -65.9% (active) | 9.45% (active) |
| O=C(c1ccc(OCCN2CCOCC2)cc1)C1[C@H](c2ccc(Cl)cc2)[C@@H](c2ccccc2)NC12C(=O)Nc1ccc(Br)cc12 (stereo not given in full) |  | 53.8% | 60.6% | 6.73% (active) | -15.1% (active) | 10.3% | 17.6% | -4.29% (active) | -39.3% (active) | 44% |
| O=[N+]([O-])c1ccc(/C=C/c2nc3ccccc3n3c(=S)[nH]nc23)cc1 |  | 84.1% | 80.2% | 78% | 68.2% | 63.6% | 77% | 102% | 104% | 65.3% |
| Cn1cc(-c2nnc(N)nc2-c2c[nH]c3ccc(Br)cc23)c2cc(Br)cnc21 |  | 71.5% | 70.7% | 62.1% | 43.4% | 6.2% (active) | 59.5% | 46.2% |  | 74% |
| O=c1onc(-c2cc3ccccc3nc2Cl)n1-c1cccc2ccccc12 |  | 76.4% | 55.6% | 51.7% | 38.7% | 27.8% | 55.5% | 73.3% | 56.4% | 40.8% |
| COc1ccc(C(=O)/C=C/c2ccc(OC)c(OCc3ccccc3)c2)cc1OC |  | 13.5% | 38.2% | 4.04% (active) | 26.3% | -10.7% (active) | 8.7% (active) | 24.5% | 20.1% | 13.9% |
| COc1ccc(/C=N/NC(=O)Cn2nc(Cc3ccc(OC)cc3)c3onc(C)c3c2=O)cc1 |  | 59% | 42.8% | 30.5% | -20% (active) | 58.1% | 45.2% | -55.5% (active) |  | 49.6% |
| COC(=O)/C=C/c1cccc2c1C(=O)NC(C)(c1cc3cc4ccccc4cc3oc1=O)N2 (stereo not given) |  | 68% | 33.7% | 23.1% | 47.1% | 52.9% | 26.9% | 83.9% | 53% | 30.5% |
| CCOC(=O)C1=C(N)N(c2ccccc2)C2=C(C(=O)CC(C)(C)C2)C1c1ccccc1Cl (stereo not given) |  | 82.2% | 94.1% | 60.2% | 68.9% | 57.5% | 75.6% | 79.4% | 65.3% | 76.3% |
| Cn1cc(-c2cc(N)n3nc(-c4cn(C)c5ccccc45)cc3n2)c2cc(Br)ccc21 |  | 7.11% (active) | -45.2% (active) | -24.2% (active) | -59% (active) | -62.7% (active) | 4.06% (active) | -85% (active) | -79.1% (active) | 2.38% (active) |
| Nc1nnc(-c2c[nH]c3ccc(Br)cc23)c(-c2c[nH]c3ncc(Br)cc23)n1 |  | 53.5% | 49.4% | 27.7% | 21.5% | 30.9% | 42.2% | 34.7% |  | 39.3% |
| Cc1ccc(-c2nc(C#N)c(S(=O)(=O)N3CCN(S(=O)(=O)c4ccccc4)CC3)o2)cc1 |  | 77.9% | 87.7% | 32.6% | -20.4% (active) | -87.8% (active) | 57.9% | -87.1% (active) | -62.1% (active) | 69.2% |
| COc1cc(-c2nc3ccc(C)cc3[nH]2)ccc1OCc1nnc(-c2ccc(Br)cc2)o1 |  | 65.6% | 48% | 31.3% | 18.8% | 8.24% (active) | 49.8% | -50.8% (active) | 3.01% (active) | 57.5% |
| Cc1cc(C)cc(NC(=O)Cn2cc(COn3nnc4ccccc43)nn2)c1 |  | 99.3% | 115% | 114% | 117% | 95.6% | 107% | 101% | 117% | 101% |
| Cn1cc(-c2cc3nc(-c4c[nH]c5ccc(Cl)cc45)cc(N)n3n2)c2ccccc21 |  | -82% (active) | -72.3% (active) | -5.5% (active) | -76.5% (active) | -76.5% (active) | -75% (active) | -89% (active) | -87.4% (active) | -33.8% (active) |
| COc1cc2oc(-c3cccc(C(=O)Nc4ccc(Cl)cc4)c3)cc(=O)c2c(OCC(=O)N[C@@H](Cc2ccccc2)C(=O)O)c1OC |  | 103% | 120% | 111% | 124% | 96.3% | 106% | 102% | 119% | 102% |
| CCC(C)(C)c1ccc(OCCCCN2CCN(c3ccncc3)CC2)cc1 |  | 83.9% | 37.4% | 24.9% | 3.82% (active) | 36% | 47.4% | -56.4% (active) | -81.9% (active) | 39.8% |
